Compound activity: PubChem, several laboratories
Most compounds without a hit are left out; they make up all but 4.6% or so of the library.
ADAM10 inh: inhibitors of human ADAM10 | O14672 | recombinant ADAM10, EDANS/DABCYL FRET peptide cleavage, 3 h | inhibition, % at 7 µM | 370,000 compounds, 0.62% hits;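 active = inhibition above a per-campaign cutoff equal to the mean of compounds falling between control-based bounds plus 3 SD, cut at about 20% in these data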;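 also: 0% = DMSO wells while the 100% control is not disclosed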
Target sequence (O14672 214-748 limits assumed): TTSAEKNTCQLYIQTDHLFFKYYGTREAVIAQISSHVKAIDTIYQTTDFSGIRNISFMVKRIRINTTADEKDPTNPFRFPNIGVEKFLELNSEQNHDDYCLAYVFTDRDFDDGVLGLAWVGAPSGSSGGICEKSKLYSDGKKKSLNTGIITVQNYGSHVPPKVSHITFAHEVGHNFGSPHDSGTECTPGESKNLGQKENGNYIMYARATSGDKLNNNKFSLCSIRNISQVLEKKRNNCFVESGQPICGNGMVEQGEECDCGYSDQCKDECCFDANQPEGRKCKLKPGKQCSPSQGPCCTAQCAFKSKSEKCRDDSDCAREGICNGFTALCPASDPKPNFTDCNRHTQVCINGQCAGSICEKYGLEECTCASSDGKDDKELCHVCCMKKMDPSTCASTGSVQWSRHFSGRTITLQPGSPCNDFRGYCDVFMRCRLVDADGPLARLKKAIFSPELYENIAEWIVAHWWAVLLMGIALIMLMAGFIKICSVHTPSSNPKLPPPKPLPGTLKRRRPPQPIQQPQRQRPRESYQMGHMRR
FAS-TE inh: FAS thioesterase (human) inhibition; recombinant FAS-TE, OMFH fluorogenic substrate, fluorescence endpoint; inhibition, % at 15 µM; 360,000 compounds, 0.67% hits;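 active = compounds whose normalised, plate-corrected inhibition of enzyme fluorescence in the single-dose primary screen is 50% or more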;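 also: 0% = DMSO with enzyme and 100% = substrate without enzyme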
KLK7 zymogen act: activates the human kallikrein-7 zymogen | purified proKLK7, EDANS-DABCYL substrate fluorescence; 100% is mature enzyme control, 0% vehicle | P49862 | activation, % at 7 µM | 370,000 compounds, 0.9% hits;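 active = activation above the mean of all tested compounds plus 3 SD, computed per campaign excluding outliers beyond control limits, cut at about 13% in these data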
GRIN3A LBD mod: modulates the human NR3A ligand-binding domain | 340,000 compounds, 2.5% hits | AID 1259313 | NR3A LBD differential scanning fluorimetry, Tm shift; 0% = protein alone, 100% = glycine-bound protein | Tm shift relative to glycine control, % at 25 µM;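 active = melting temperature shift of at least 10% of the positive control shift, at one fixed dose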
ADAM17 inh: inhibits human ADAM17; 370,000 compounds, 0.83% hits; recombinant ADAM17, EDANS/DABCYL FRET peptide cleavage; inhibition, % at 6.95 µM; P78536;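 active = inhibition above the mean of compounds lying between control limits plus 3 SD, set per campaign, cut at about 8.5% in these data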;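 also: 0% = DMSO-only wells as the low control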
KLK7 act conf: confirmation of human kallikrein-7 zymogen activators; shares compounds with KLK7 zymogen act; purified proKLK7, EDANS-DABCYL substrate fluorescence; scaled: vehicle 0, mature enzyme 100; activation, % at 7 µM; 3,200 compounds, 68% hits;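 active = activation, as change over the incubation, above the mean of all tested compounds plus 3 SD, cut at about 13% in these data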
EDANS-DABCYL int: optically interferes with EDANS-DABCYL signal, flagging KLK7 hits; shares compounds with KLK7 zymogen act; EDANS-DABCYL substrate fluorescence interference, no enzyme, 4 h; solvent 0%, active enzyme control 100%; 3,200 compounds, 80% hits; activation, % at 7 µM;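 active = activation above the all-compound mean plus 3 SD, ignoring values outside control-based bounds, cut at about 4.8% in these data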;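 also: value is the 4 h activation minus the activation read at time zero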
K7 EDANS ctr: optically interferes with EDANS-DABCYL fluorescence, kallikrein-7 activator counter-screen. shares compounds with KLK7 zymogen act. EDANS-DABCYL peptide fluorescence interference, no enzyme. EC50, µM. 250 compounds, 20% hits. AID 720493;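 active = compounds that raise the fluorescence signal in this interference counterscreen, with EC50 at or below 10 µM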;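 also: intact quenched peptide substrate alone read at 355 nm excitation and 520 nm emission; signal is fluorescence gain from T0 to T4 after four hours at room temperature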
* hit, by the source's call; i = inactive; nt = not tested or not shown.

SMILES	ADAM10 inh	FAS-TE inh	KLK7 zymogen act	GRIN3A LBD mod	ADAM17 inh	KLK7 act conf	EDANS-DABCYL int	others
C[C@]12CCC3C(CC[C@H]4C[C@H](O)CC[C@]34C)C1C[C@@H](O)[C@H]2O (stereo partly specified)	-4	-4	0	-4	-5	nt	nt
CC(C)NC(C)C(=O)c1ccc2ccccc2c1 (stereo unspecified)	-93	-6	27*	0	-31	4	8.3*
COCCCn1c(N)c(C(=O)OC(C)COC)c2nc3ccccc3nc21 (stereo unspecified)	i	-6	52*	0	i	75*	71*
O=C(c1cccn2c(=O)c3ccccc3nc12)N1CCC2(CC1)OCCO2	i	-5	40*	1	-347	42*	49*
COCCNC(=O)c1c(N)n(Cc2ccco2)c2nc3ccccc3nc12	i	-7	27*	-1	i	-17	-65
O=C(O)C(Br)Br	-6	nt	0	nt	-2	nt	nt
CN(C)[C@@H]1C(=O)C(C(N)=O)=C(O)[C@@]2(O)C(=O)C3=C(O)c4c(O)ccc(Cl)c4[C@@](C)(O)C3C[C@@H]12 (stereo partly specified)	-127	-4	25*	-2	-45	17*	17*
c1ccc2c(c1)[nH]c1cnccc12	i	-4	46*	14*	-183	18*	21*
O=C1NC(=O)C(=Cc2cc3c(cc2[N+](=O)[O-])OCO3)C(=O)N1	-49	-3	15*	-2	-14	6	7.9*
CC(C(=O)c1ccc2ccccc2c1)N1CCCCC1 (stereo unspecified)	-146	-7	32*	-6	-54	-2	1
O=C(NCCN1CCC2(CC1)C(=O)NCN2c1ccccc1)c1cccc2c1-c1ccccc1C2=O	-9	nt	1	nt	-3	nt	nt
O=C(c1cccn2c(=O)c3cc(Cl)ccc3nc12)N1CCC2(CC1)OCCO2	i	0	14*	0	-175	58*	73*
C[C@@H]1CNCCN1c1ccc(N2CC[C@H](O)C2)c(C#N)c1	-52	nt	1	nt	-10	nt	nt
CC(=O)NCC1=C(c2ccc(S(C)(=O)=O)cc2)C[C@@H]2CC[C@H]1N2CCOc1ccccc1	-5	nt	0	nt	0	nt	nt
COC(=O)C1C(c2ccc(I)cc2)CC2CCC1N2C (stereo unspecified)	-2	nt	0	nt	3	nt	nt
COc1cc2c(cc1OC)CC[N+](C)=C2	i	-10	43*	0	-208	58*	53*
c1ccc2oc(-c3ccc4c(c3)CNCc3cnnn3-4)cc2c1	i	-2	22*	nt	-245	19*	19*
Cc1cc(N2CCNC[C@H]2C)ccc1N1CC[C@@H](O)C1	-10	nt	1	nt	-6	nt	nt
CCOC(=O)c1c(N)n(CCN2CCCCC2)c2nc3ccccc3nc12	i	-7	154*	-2	i	29*	17*
C=CCOC(=O)COc1cc(C)cc2oc(=O)c3c(c12)CCC3	-293	12	41*	-1	-71	44*	44*
CS(=O)(=O)c1ccc(C2=C(CNC(=O)c3nccs3)[C@H]3CC[C@@H](C2)N3Cc2ccco2)cc1	-3	-6	0	nt	0	nt	nt
COC(=O)C1=C(c2ccccc2OCc2ccccc2)C[C@@H]2CC[C@H]1N2C(=O)NCc1ccc(C(F)(F)F)cc1	9	16	0	-1	3	nt	nt
COC(=O)C1C(c2ccc(Cl)cc2)CC2CCC1N2C (stereo unspecified)	2	nt	1	nt	-1	nt	nt
CC[C@]12CCN(CC3(O)CC3)[C@H](Cc3ccc(O)cc31)C2(C)C	-7	nt	0	nt	-3	nt	nt
Nc1ccc2ccc3cccc[n+]3c2c1	-53	-141	95*	5	-22	73*	66*
SMILES	ADAM10 inh	FAS-TE inh	KLK7 zymogen act	GRIN3A LBD mod	ADAM17 inh	KLK7 act conf	EDANS-DABCYL int	others
COc1ccc(-c2cc(=NCCCCCC(=O)O)c3cc(C)ccc3o2)cc1	i	-5	105*	1	i	64*	72*
O=c1ccc2cc(O[C@@H]3O[C@@H](CO)[C@H](O)[C@@H](O)[C@@H]3O)c(O)cc2o1	i	-5	65*	0	i	77*	84*
C=CCN1CC[C@]23c4c5ccc(O)c4OC2C(=O)CC[C@@]3(O)[C@H]1C5 (stereo partly specified)	-5	nt	0	nt	-1	nt	nt
O=C(c1cc(-c2ccccc2)nc2ccccc12)N1CCC2(CC1)OCCO2	-8	-3	-1	1	-5	nt	nt
Cc1cccc(N2C(=O)NC(=O)/C(=C/c3cc4c(cc3[N+](=O)[O-])OCO4)C2=O)c1	-71	-4	16*	-16	-22	76*	76*
O=C1NC(=O)C(=Cc2ccccc2[N+](=O)[O-])C(=O)N1	-65	-5	1	-4	-19	nt	nt
CCC(c1nnnn1-c1ccc2c(c1)OCCO2)N1CCC(n2c(=O)[nH]c3ccccc32)CC1 (stereo unspecified)	4	4	1	nt	0	nt	nt
C[C@H]1CN([C@@H](C)CO)C(=O)CCCn2cc(nn2)CO[C@@H]1CN(C)C(=O)Oc1cccc2ccccc12	-4	nt	0	nt	0	nt	nt
COc1ccc2nc(-c3ccc(CN4CCC(n5c(=O)[nH]c6cc(Cl)ccc65)CC4)cc3)c(-c3ccccc3)nc2c1	-111	nt	-13	nt	-25	nt	nt
COc1ccc(CC2c3cc(OC)c(OC)cc3CCN2C)cc1OC (stereo unspecified)	-117	-5	12	-2	-27	nt	nt
CC(C)(C)Cc1nnc(NC(=O)COc2ccc(Cl)cc2Cl)o1	-2	nt	nt	nt	-5	nt	nt
N#C[C@H](O[C@@H]1O[C@H](CO[C@@H]2O[C@H](CO)[C@@H](O)[C@H](O)[C@H]2O)[C@@H](O)[C@H](O)[C@H]1O)c1ccccc1	-3	-8	0	-2	-1	nt	nt
C[C@@H]1CNCCN1c1ccc(N2CC[C@@H](O)C2)c(C#N)c1	-42	nt	2	nt	-7	nt	nt
COCCN1Cc2cc(=O)n3c([nH]c4ccccc43)c2C1=N	i	2	22*	-1	i	19*	-8	K7 EDANS ctr=>70
C=CCNC(=O)c1c(N)n(Cc2ccco2)c2nc3ccccc3nc12	i	4	5	-26	i	nt	nt
CN1C(=O)N(C)C(=O)C2(Sc3ccccc3C2=O)C1=O	-341	-4	13*	0	-91	247*	233*
Cc1cccc(N2CCc3c2nc2ccccc2c3N)c1	-425	2	22*	3	-130	-27	-22
C=CCN1C[C@H](C)N(C(c2ccc(C(=O)N(CC)CC)cc2)c2cccc(OC)c2)CC1C (stereo partly specified)	-4	nt	1	nt	1	nt	nt
CCc1nccc2c1[nH]c1ccccc12	i	-1	46*	0	-497	47*	46*
